Only some compounds are listed: those with a hit (about 9.3% of all), similar ones and a draw of the others.
VACV Venus inh: vaccinia inhibition (Venus reporter) | Vaccinia virus Venus reporter expression, fluorescence | Potency, µM (top dose mostly 36.5 µM), inactives show at the top dose activity change, negative = inhibition, actives largely listed as inhibitors | hit rate 0.46% among 330,000; calls by dose curve; tested in A549 cells; further: potency means the concentration at half of the fitted maximal effect; nearly all actives have a fitted effect of over 30% in size
Sm TGR block: blocks Schistosoma mansoni thioredoxin glutathione reductase; Potency, µM (titrated, usually from 114 µM), for inactives: at the highest dose activity change, negative = inhibition, usual class: inhibitors; hit rate 3% among 360,000; Q962Y6; purified TGR, DTNB reduction, TNB absorbance 405 nm; further: potency means the concentration at half of the fitted maximal effect; nearly all actives have a fitted effect of over 60% in size
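First, TGR (20 nM dispensed) and NADPH were mixed with compound. Second, a 15 min room-temperature incubation followed. Third, further NADPH and then DTNB were added to start the reaction. Finally, TNB absorbance was monitored kinetically.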
HCV inhibitor: inhibitors of hepatitis C virus infection; Huh7.5.1 HCVcc-Cre infection, luciferase reporter, 44 h; Potency, µM (doses to about 41.8 µM), for the others: top-dose activity change, negative = inhibition, hits mostly inhibitors; hit rate 3.4% among 340,000; AID 651820; further: potency means the concentration at half of the fitted maximal effect
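Antiviral activity was scored by luciferase reporter output from cells infected with HCVcc-Cre (~0.5 moi) in presence of compound, 44 h infection period, cells seeded 1,000/well 4 h prior.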
FMDV inh: blocks foot and mouth disease virus | hit rate 1.2% among 410,000 | FMDV antiviral cell-based qHTS | Potency, µM (doses to about 57.9 µM), without a hit: top-dose activity change, negative = inhibition, most hits filed as inhibitors | AID 1159524; calls by dose curve; tested in HEK293T cells; further: read-out not given here; potency means the concentration at half of the fitted maximal effect; nearly all actives have a fitted effect of over 45% in size
Vaccinia mCherry: inhibitors of vaccinia virus infection (mCherry reporter signal); Vaccinia virus mCherry reporter infection, fluorescence; Potency, µM (series often up to 36.5 µM), inactives show top-dose activity change, negative = inhibition, hits mostly inhibitors; hit rate 0.63% among 310,000; AID 720579; calls by dose curve; tested in A549 cells; further: potency means the concentration at half of the fitted maximal effect; nearly all actives have a fitted effect of over 35% in size
HCMV antiviral: inhibitors of human cytomegalovirus | HFF cells, HCMV-luciferase reporter, 72 h; hits give low values | activity change, negative = inhibition, % at 57.5 µM | hit rate 4.5% among 410,000 | AID 1259415; in the data active means activity change below about -60%; inconclusive means no clear call, values can overlap the other calls; inactive means above about -39%
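Compounds were evaluated in HFFs infected with an HCMV luciferase reporter virus (MOI 1 PFU/cell). Luciferase in lysates collected 72 h post infection served as the replication measure.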
Starred values were filed as active, the others as inactive; i = inactive; ? = inconclusive; . = no result given; [ ] = remark or other dose. Unless noted, the call rests on the fitted dose curve; in most records, active means well fitted curve in the direction sought with a large enough effect; inconclusive means small, poorly fitted or top-dose-only effect, or another doubt; inactive means no such curve, though single readings can be large; an effect the other way counts as inactive or inconclusive. On the % scale 0 is the no-effect control and ±100 the full control effect.

SMILES	VACV Venus inh	Sm TGR block	HCV inhibitor	FMDV inh	Vaccinia mCherry	HCMV antiviral
COC(=O)c1ccccc1NC(=O)Cn1nc(C)c2nn(-c3ccc(Cl)cc3)c(C)c2c1=O	?	11%	.	?	-29%	26
Cc1ccc(CNc2nc(Cl)c(C#N)s2)cc1	-15%	82%	-22%	18%	i	-10
Cc1ccc(SCCC(=O)N/N=C/c2ccccc2O)cc1	1%	-2%	?	4%	-26%	-85*
O=C(NCCN1CCOCC1)C(Sc1ccccc1)c1ccccc1 (stereo unspecified)	-14%	0%	16%	-4%	-22%	-1
O=C(CC1CCCC1)Nc1ccc(Cl)c(S(=O)(=O)N2CCOCC2)c1	-26%	.	11µM*	32µM*	?	?
Fc1cnc(N2CCN(c3ccccc3)CC2)nc1N1CCN(c2ccccc2)CC1	-9%	6%	?	20µM*	i	?
CCOC(=O)c1c(C)nc2sc3c(=O)n(-c4ccc(OC)cc4)cnc3c2c1-c1ccc(OC)cc1	-3%	0%	2%	-1%	-15%	-6
CC(C)c1ccc(C(=O)CC2(O)C(=O)N(CCc3ccccc3)c3ccc(Cl)cc32)cc1 (stereo unspecified)	-24%	-4%	.	2%	?	-105*
CCCc1nn2cc(-c3ccc(C)c(C)c3)nc2s1	-6%	-9%	.	-77%	2%	-62*
CCOc1ccc(CC2NCCc3cc(OCC)c(OCC)cc32)cc1OCC (stereo unspecified)	.	-34%	6.3µM*	?	.	-31
CCC(=O)c1ccc(OCc2ccccc2)c(OC)c1	-14%	7%	?	73%	-20%	97
CN1CCN(C(=O)c2ccc3c(=O)n(Cc4ccc5c(c4)OCO5)c(=S)[nH]c3c2)CC1	-9%	.	.	.	-17%	.
O=C1NC2C3CC(c4ccccc43)C12 (stereo unspecified)	-11%	.	.	-22%	-3%	-70*
Fc1ccccc1Cc1noc(CN2CCN(C/C=C/c3ccccc3)CC2)n1	.	-5%	?	-23%	.	-27
CCOc1cc(N2CCOCC2)c(OCC)cc1NC(=O)c1ccc(OC)cc1	-4%	-3%	4.5µM*	-22%	-10%	?
CC(=O)c1c(C)oc2c(Br)cc(NS(=O)(=O)c3ccc(Br)cc3)cc12	8%	5.6µM*	.	1%	-12%	12
Cn1c(Cn2c(=O)sc3ccccc32)nnc1SCC(=O)Nc1ccc(Cl)cc1	.	-2%	6%	-19%	.	17
CCOC(=O)N1CC(C)N(C(=S)Nc2ccccc2)CC1C (stereo unspecified)	5%	.	6%	1%	-7%	-11
CCn1c(=S)sc2c(=O)n(-c3ccccc3)c(=S)[nH]c21	-8%	22µM*	-8%	-23%	-12%	-94*
COc1ccc(C(=O)Nc2ccc3oc(-c4ccc(OC)cc4)nc3c2)cc1	-14%[7.34 µM]	3%	.	38%	-13%[7.34 µM]	59
COc1cccc(-c2cc(NC=O)c3ncc(-c4ccc(OC)c(OC)c4)n3c2)c1	?	.	.	-27%	?	221
CCOc1cc(N2CCOCC2)c(OCC)cc1NC(=O)Cc1cccc2ccccc12	-28%	-11%	14µM*	6%	-14%	1
O=C(COc1cccc2c1CCNC2=O)Nc1cccc(F)c1	-18%	-2%	-10%	-4%	-16%	8
O=C(Nc1ccc(S(=O)(=O)N2CCCCC2)cc1)c1ccc(CN2CCOCC2)cc1	?	4%	2.8µM*	.	-29%	.
CC1(C)Oc2ccc3ccc(=O)oc3c2/C(=C/O)C1=O	-10%	-21%	-4%	-7%	i	-7
SMILES	VACV Venus inh	Sm TGR block	HCV inhibitor	FMDV inh	Vaccinia mCherry	HCMV antiviral
CC(C)Sc1nc2c(cnn2-c2ccccc2)c(=O)[nH]1	-21%	3%	-26%	-7%	-22%	47
COc1cc(O)c(C(=O)/C=C/c2ccc(OC)c(O)c2)c(OC)c1	?	.	.	21%	?	.
CCCCCCCCCCCNC(=O)c1ccoc1C	.	18µM*	5%	-16%	.	0
Cc1[nH]c2ccccc2c1C(O)c1ccncc1 (stereo unspecified)	1%	25µM*	6%	11%	-4%	-20
CCOC(=O)c1c(C)[nH]c(C)c1S(=O)(=O)N1CCN(c2cccc(C(F)(F)F)c2)CC1	-8%	7%	.	-16%	-10%	-101*
CC(C)(C)C(=O)N(Cc1ccc(Cl)cc1)c1cnccn1	-25%	-5%	?	?	-17%	-64*
COc1ccc(CCNC(=O)C2CCCN(Cc3nc(-c4ccccc4C)oc3C)C2)cc1OC (stereo unspecified)	.	-23%	?	?	.	-21
CC(=O)N1CCN(C23CC4CC(CC(C4)C2)C3)CC1	.	6%	9%	-13%	.	26
CCOc1ccc(/C=C2/SC(=S)N(CCC(=O)Nc3ccc(C(=O)O)cc3)C2=O)cc1	.	4%	18%	64%	.	6
O=C(Nc1nc(-c2ccccc2)cs1)c1ccc(N2CCOCC2)c([N+](=O)[O-])c1	?	-2%	3.5µM*	?	?	.
CCOc1ccc2c(c1)n([O-])c1c([n+]2=O)CCCC1	-6%	5.6µM*	8%	?	18%	3
COC(C[C@H]1O[C@H]1C(=O)[C@H](C)OCc1ccccc1)OC	-3%	.	15%	0%	i	7
Cc1ccc(S(=O)(=O)Cc2ccc(C(=O)N3CCC(C)CC3)cc2)cc1	-20%	-16%	10%	-14%	-13%	-20
O=C1NC(=O)C(=Cc2coc3ccc(O)cc3c2=O)C(=O)N1	.	?	12%	?	.	5
COc1ccc(NC(=O)c2ccc3c(c2)C(=O)N(Cc2ccncc2)C3=O)cc1S(N)(=O)=O	2%	.	?	5%	-8%	-8
CN(C)c1ccc(C(C[N+](=O)[O-])c2c(N)n(C)c(=O)n(C)c2=O)c(F)c1C#N (stereo unspecified)	.	-3%	-8%	35µM*	.	.

Screening data: PubChem BioAssay, National Center for Advancing Translational Sciences (NCATS)
